Experimental data from PubChem BioAssay (NCI).
This is part of a sample that, as a whole, favours compounds with a hit. Of some 79,000 tested, about 15% had one in any assay. The source made the active and inactive calls. Cut-off read from the data, not from the text of the source: active = growth inhibition above about 70%; inactive = the rest.

Key:
[1] = NCI Yeast Anticancer Drug Screen. Data for the rad50 strain (AID 155);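 note: 0% = growth of vehicle-only cultures of the same strain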; details: S. cerevisiae rad50 strain growth inhibition, stronger effect = higher value
Method in brief: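 Genetically altered yeast (DNA repair pathway); compound treatment; growth inhibition vs vehicle ctrl.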

[2] = NCI Yeast Anticancer Drug Screen. Data for the mec2-1 strain (AID 157); details: S. cerevisiae mec2-1 strain, stronger effect = higher value
Method in brief: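 Yeast mec2-1 mutant treated with compound. Readout: growth inhibition vs vehicle controls.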

[3] = NCI Yeast Anticancer Drug Screen. Data for the sgs1 mgt1 strain (AID 161);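 note: 0% = growth of cultures given vehicle only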; details: S. cerevisiae sgs1 mgt1 strain, stronger effect = higher value
Method in brief: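 Read-out: growth inhibition vs vehicle controls. Cells: mutant yeast strain deficient in DNA damage repair.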

[4] = NCI Yeast Anticancer Drug Screen. Data for the cln2 rad14 strain (AID 165);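 note: 0% = growth equal to vehicle treated cultures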; details: S. cerevisiae cln2 rad14 strain, stronger effect = higher value
Method in brief: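 cln2 rad14 yeast strain; compound exposure; growth inhibition read vs vehicle controls.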

[5] = NCI Yeast Anticancer Drug Screen. Data for the bub3 strain (AID 167); details: S. cerevisiae bub3 mutant strain, stronger effect = higher value
Method in brief: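 Yeast carrying a defined mutation is treated with each compound, and growth is compared with that of vehicle-exposed cells to give inhibition.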

[6] = NCI Yeast Anticancer Drug Screen. Data for the mlh1 rad18 strain (AID 175); details: S. cerevisiae mlh1 rad18 strain growth inhibition, stronger effect = higher value
Method in brief: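 Yeast w/ defined DNA-repair lesions; compound exposure; growth vs vehicle controls → % inhibition.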

[7] = at 5.0 µM (retest, dose inferred, filed as 0.5)
[8] = at 50.0 µM (retest, dose inferred, filed as 5.0)

Measured: growth inhibition

OCC1CCCCCCCCCCC1
inactive: [1]; [7] -2% | [2]; [7] 0% | [2]; [8] 66% | [3]; [7] 1% | [3]; [8] 22% | [4]; [7] 1% | [4]; [8] 30% | [5]; [7] 10% | [5]; [8] 58% | [6]; [7] -1% | [6]; [8] 51%
active: [1]; [8] 90% | [1]; at 50.0 µM 98.2% | [2]; at 50.0 µM 75.2% | [3]; at 50.0 µM 94.3% | [4]; at 50.0 µM 92.3% | [5]; at 50.0 µM 94.7% | [6]; at 50.0 µM 89.2%

C/C(=N/NC(=S)N1CCCCC1)c1cccc(/C(C)=N\NC(=S)N2CCCCC2)n1
active: [1]; [8] 93% | [1]; at 50.0 µM 74.2% | [2]; [8] 95% | [2]; at 50.0 µM 88% | [3]; [8] 96% | [3]; at 50.0 µM 74.7% | [4]; [8] 94% | [4]; at 50.0 µM 87.3% | [5]; [8] 94% | [5]; at 50.0 µM 90% | [6]; [8] 95% | [6]; at 50.0 µM 88.2%
inactive: [1]; [7] -13% | [2]; [7] -1% | [3]; [7] 6% | [4]; [7] -10% | [5]; [7] 8% | [6]; [7] -3%

CCCCCCCCN(CCCCCCCC)C(=O)C(C)O (stereo unspecified)
active: [1]; [8] 98% | [1]; at 50.0 µM 98.7% | [2]; [8] 98% | [2]; at 50.0 µM 89.2% | [3]; [8] 99% | [3]; at 50.0 µM 97.7% | [4]; [8] 97% | [4]; at 50.0 µM 81.7% | [5]; [8] 99% | [5]; at 50.0 µM 97.5% | [6]; [8] 98% | [6]; at 50.0 µM 94%
inactive: [1]; [7] 14% | [2]; [7] -2% | [3]; [7] 20% | [4]; [7] 9% | [5]; [7] 6% | [6]; [7] 27%

CCOc1ccc2nc(Cl)sc2c1
inactive: [1]; [7] -17% | [1]; [8] 67% | [2]; [7] -7% | [3]; [7] 6% | [3]; at 50.0 µM 69.5% | [4]; [7] 31% | [4]; [8] 39% | [5]; [7] 1% | [6]; [7] -12%
active: [1]; at 50.0 µM 82.5% | [2]; [8] 91% | [2]; at 50.0 µM 89.8% | [3]; [8] 79% | [4]; at 50.0 µM 94% | [5]; [8] 97% | [5]; at 50.0 µM 96.3% | [6]; [8] 89% | [6]; at 50.0 µM 79%

CC1CCC2(CC1)OCC(C)O2 (stereo unspecified)
inactive: [1]; [7] 4% | [1]; [8] 1% | [1]; at 50.0 µM -19.9% | [2]; [7] 16% | [2]; [8] 5% | [2]; at 50.0 µM 5.45% | [3]; [7] -2% | [3]; [8] -12% | [3]; at 50.0 µM -24.4% | [4]; [7] 26% | [4]; [8] 15% | [4]; at 50.0 µM 19.8% | [5]; [7] 27% | [5]; [8] 34% | [5]; at 50.0 µM -0.9% | [6]; [7] 7% | [6]; [8] 1% | [6]; at 50.0 µM -8.8%

CC[N](CC)[Ge]([CH2]C)[CH2]C.CC[N](CC)[Ge]([CH2]C)[CH2]C
inactive: [1]; [7] 34% | [1]; at 50.0 µM 57% | [2]; [7] 21% | [3]; [7] 56% | [3]; at 50.0 µM 56.4% | [4]; [7] 48% | [4]; at 50.0 µM 37.1% | [5]; [7] 59% | [6]; [7] 27%
active: [1]; [8] 98% | [2]; [8] 98% | [2]; at 50.0 µM 76.9% | [3]; [8] 99% | [4]; [8] 98% | [5]; [8] 99% | [5]; at 50.0 µM 75% | [6]; [8] 97% | [6]; at 50.0 µM 77.7%

COC(=O)N/N=C(/CC1(O)C(=O)Nc2ccccc21)c1ccc(Cl)cc1Cl (stereo unspecified)
inactive: [1]; [7] 21% | [2]; [7] 10% | [3]; [7] 32% | [4]; [7] 12% | [5]; [7] 8% | [6]; [7] 19%
active: [1]; [8] 97% | [1]; at 50.0 µM 97.5% | [2]; [8] 97% | [2]; at 50.0 µM 98.5% | [3]; [8] 97% | [3]; at 50.0 µM 98.2% | [4]; [8] 97% | [4]; at 50.0 µM 92.3% | [5]; [8] 97% | [5]; at 50.0 µM 96.8% | [6]; [8] 94% | [6]; at 50.0 µM 97.8%
